Reference: ChEMBL document CHEMBL4888484, “Replenishing the malaria drug discovery pipeline: Screening and hit evaluation of the MMV Hit Generation Library 1 (HGL1) against asexual blood stage Plasmodium falciparum ,using a nano luciferase reporter read-out” (2022)
Screen size: about 4,800 compounds; about 410 (8.5%) showed an effect of 50% or more. For the sample, strong results were picked, then their nearest neighbours and some compounds at random.

test system: Plasmodium falciparum; test: Confirmatory screen in NF54 pLDH assay, in single point, at 2uM, 72h; assay type: functional, Erythrocyte; conditions: timepoint 72 hour

Structure (SMILES)	% Inhibition
COc1ccc(CCc2nc(NC(=O)c3[nH]nc4c3CCC4)n[nH]2)cc1	-15%
Cc1cc(C(=O)NCCCS(N)(=O)=O)c(Cl)cc1F	-7%
N#Cc1cc2cc(Cl)cnc2nc1N1CCCCC1	16%
Cc1sc2nc(-c3ccccn3)nc(NCC(=O)N3CCC(O)CC3)c2c1-c1ccccc1	23%
Cc1c(CN(C)C(=O)Cn2ncc(Br)c2C)cnn1C	4%
CCN(CC)CC(O)COc1c(Br)cc(C(C)(C)c2cc(Br)c(OCC(O)CN(CC)CC)c(Br)c2)cc1Br (stereo not given)	99%
COc1cc(N2CCn3c(nc4cc(Cl)ccc43)C2)ccc1NC(=O)c1ccccc1OC	-10%
CC(C)(C)C(=O)NCCNC(=O)c1ccccn1	13%
O=C1CCC[C@H](O)N1Cc1ccc(F)cc1	8%
COc1ccc(-c2cc3nn(CC(=O)NCCC(C)C)c(=O)n3c(C)n2)cc1	1%
CCC(CC)C(=O)c1c[nH]c(C(N)=O)c1	-17%
COc1ccc(C(=O)C[n+]2nc(CNc3ccc(Br)cc3)n3c2CCCCC3)cc1	82%
Cn1ccnc(N[C@@H](COc2ccccc2F)c2ccccc2)c1=O	3%
O=C(c1cccc(C(=O)N2CCN(C(c3ccccc3)c3ccccc3)CC2)c1)N1CCN(C(c2ccccc2)c2ccccc2)CC1	26%
Cc1c(Cl)cccc1C(=O)N1CCC[C@H](Cn2cncn2)C1	1%
COc1ccc(CC(=N)Nc2cc3cc(OC)c(OC)cc3c(Cc3ccc(OC)c(OC)c3)n2)cc1OC	89%
CC[C@](O)(C(=O)N(C)Cc1ncon1)c1cccc(Cl)c1	-13%
Cc1cc2nc(C)c(=O)n(Cc3ccc(C(=O)N4CCC(Cc5ccccc5)CC4)cc3)c2cc1C	12%
CCc1ccccc1Nc1nc(C)c(C(=O)NCc2cccnc2)s1	-22%
Cc1cccc(N2C(=O)C3CC3C2=O)c1 (stereo not given)	8%
CC(=O)Nc1ccc(C)cc1S(=O)(=O)N1CC=C(c2c(C)n(Cc3ccccc3C)c3ccccc23)CC1	90%
O=C(O)C1CCC(=O)N(C2CC2)C1c1ccccc1 (stereo not given)	10%
COc1ccc(OC)c(CCNC(=O)Cn2ccc3cc(S(=O)(=O)N4CCCC4)ccc32)c1	11%
Cc1cc(CN(C)c2cc(C3CC3)nc(N(C)Cc3cc(C)on3)n2)no1	-11%
C=C1C(C)C2C(Cc3c[nH]c4ccccc34)NC(=O)C23C(=O)CC(O)C(O)CC(C)C/C=C/C3C1O (stereo not given)	65%
CCn1cnc2c(N3CCC[C@H](c4ccncc4)C3)ncnc21	77%
Cc1ccc(S(=O)(=O)c2c(C)cc(-c3ccccc3)nc2N2CCOCC2)cc1	12%

Structure (SMILES)	% Inhibition
Cc1noc(C)c1CNc1cc(S(=O)(=O)N2CCCCC2)ccc1Oc1ccccc1	14%
Cc1cccc(C(=O)Nc2c(C#N)c(-c3ccccc3)c(-c3ccccc3)n2Cc2ccccc2)c1	13%
CC1CCN(Cc2ccc(CNCc3c[nH]nc3-c3ccc(F)cc3)cc2)CC1	50%
CC(C)c1cccc(Nc2nc3ccncc3n(C(C)C)c2=O)c1	94%
Cc1ccc(C(=O)Nc2c(C(N)=O)sc3nc(C(F)F)cc(C4CC4)c23)cc1	-9%
Cc1cc(NC(=O)[C@@H](c2ccccc2)N2CCCCC2=O)sn1	1%
CN1CCC(n2ncc3[nH]c(-c4ccc(C(F)(F)F)cc4)nc32)CC1	99%
CCOc1ccc(C2C(C(=O)O)CCC(=O)N2C2CCCCC2)cc1 (stereo not given)	10%
COc1ccccc1C(=O)N(Cc1cccs1)c1ccc(C)c(Cl)c1	1%
COc1c2c(cc3c1[C@@H](C#CCOc1ccccc1)[N+](C)(C)CC3)OCO2	68%
C[C@H](N)c1ccc(Nc2ncc3cc(-c4ccncc4)ccc3n2)cc1	101%
CCc1sc(N(C(=O)Cc2ccccc2)c2ccc(C)cc2C)nc1-c1ccc(Cl)cc1	12%
Cc1ccccc1N1C2=CCCCCN2C[C@]1(O)c1ccc(Br)cc1	14%
Cc1cc(N2CCn3c(nc4ccccc43)C2)ccc1NC(=O)C1CCCCC1	14%
Cn1c(-c2ccc(Br)cc2)c[n+](CC(=O)c2ccc(Br)cc2)c1N	-4%
Cn1cc(C(=O)c2nc(-c3ccccc3Cl)no2)cn1	-5%
COCc1ncc(-c2noc(C3CC4CCC3C4)n2)c(N)n1 (stereo not given)	-14%
COc1ccc(N2CCN(c3nc(-c4ccccc4)cs3)CC2)cc1	0%
Cc1nn(C)c(Cl)c1CNCc1ccc(N2CCCCC2)nc1	-13%
Cc1cc(NC(=O)NC(C)C)c2[nH]c(C(=O)N3CCOCC3)c(-c3ccccc3)c2c1	9%
c1ccc(Oc2ccnc(NCC34COCCN3CCOC4)n2)cc1	-13%
O=C(c1ccccc1)c1ccc(O)c(CN2CCCN(c3ccc(C(F)(F)F)cn3)CC2)c1O	80%
CCCCn1c(N)c(N(Cc2ccccc2OC)C(=O)c2ccoc2C)c(=O)[nH]c1=O	-22%
O=C(NCCc1cccs1)c1cnn2c(-c3ccc4c(c3)OCO4)ccnc12	-8%
O=C(CN1CCC(c2ccc(F)c(F)c2)CC1)NCc1cccnc1	-8%
COc1ccc(OCc2nc3cc4c(cc3cc2C(=O)O)OCO4)cc1	5%
Clc1ccccc1COc1ccc(CNC2CCCCC2)cc1	7%

Structure (SMILES)	% Inhibition
CCC1=NN2C(=NC(C(=O)O)=C[C@H]2c2ccc(O)cc2)N1	-3%
Oc1cccc(CN[C@H]2CCCc3occc32)c1Cl	83%
CCCC(=O)N1CCC(OC(=O)c2cnc3ccc(F)cc3c2)CC1	-10%
COc1ccc2ncc(=O)n(CCOc3ccccc3)c2c1	9%
COc1ccc(C2=CN(CC(=O)c3ccc(Cl)cc3)C3=CCCCCN23)cc1	41%
Cc1ccccc1CN(Cc1ccccn1)Cc1ccnn1C	-5%
Cc1ccc(F)cc1S(=O)(=O)N1CC[C@]2(CCN(c3cccnc3)C2)C1	-20%
O=c1ccn2c(n1)O[C@H]1[C@H](OC3CCCCO3)[C@@H](COC3CCCCO3)O[C@H]12 (stereo not given in full)	-17%
O=C(N[C@@H](N1CCOCC1)C(Cl)(Cl)Cl)c1ccccc1Cl	8%
CCC(CC)C(=O)Nc1cccc(Cl)c1C	4%
COc1ccccc1N1CCN(Cc2nc3ccccc3c(=O)n2-c2ccc(F)cc2)CC1	12%
CCn1c(-c2cc(NC(=O)c3ccc4c(c3)OCO4)[nH]n2)cc2ccc(OC)cc21	4%
O=C(c1cnc2ccccc2n1)N1CCCC1	-1%
COc1ccc(C(=O)N2c3ncnn3C(c3ccccc3)CC2c2ccc(C)cc2)cc1OC (stereo not given)	98%
NS(=O)(=O)N1CCN(Cc2ccn(C3CCCC3)n2)CC1	9%
COc1ccc(C(O)CN2CCC(c3ccccc3)C2)cc1F (stereo not given)	9%
CN1CCN([C@H]2CCN(c3ccnc4ccc(Cl)cc34)C[C@H]2CCCO)CC1	60%
COc1ccc(-c2nn(-c3ccccc3)c(O)c2C(c2ccc(C(=O)O)cc2)c2c(-c3ccc(OC)cc3)nn(-c3ccccc3)c2O)cc1	4%
O=C(Nc1cccc(OCCn2cncn2)c1)[C@@H]1CCCc2ccccc21	-19%
Cc1cnn(CC(=O)N2CCC[C@@H]2CCc2ncc(C)n2CC2CC2)c1	-20%
Cc1ccc(N2CCN(S(=O)(=O)c3ccccc3)[C@@H](C)C2=O)cc1F	-11%
Cc1ccc(N2C(=O)c3ccccc3[C@H]2Nc2nc(C)cs2)nc1	-16%
Cc1cccc(NC(=O)N2CCCCCC2)n1	6%
C[C@H]1C[C@@H](O)CCN1C(=O)c1cccc2sc(C(F)(F)F)nc12	3%
O=C1c2cc3ccccc3n2C[C@](C(=O)NC2CCCCCCC2)(c2ccccc2)N1Cc1cccc(Cl)c1	-5%
Cc1cc(F)ccc1NC(=O)Cn1nc(C2CC2)c2c(C(F)F)cc(=O)[nH]c21	9%
Cn1c(C(=O)N2CC[C@H](N)C2)ccc1-c1cccc(Br)c1	11%

Structure (SMILES)	% Inhibition
Cc1nc2ccccc2cc1OCc1ccc(F)cc1	12%
O=C(NCCN1CCCC1)c1ccc2nc(-c3ccc(Cl)cc3)cn2c1	70%
Oc1ccc2cc(CN3CCC[C@H](CN4CCCC4)C3)ccc2c1	97%
COc1ccc(-[n+]2c(-c3ccc(-c4ccccc4)cc3)cn3c2COCC3)cc1	60%
Cc1ccn(-c2ccc(C(=O)NC3CCCC3)cn2)n1	-9%
Cc1cc(NC(=O)c2ccccn2)n(-c2nc3ccccc3o2)n1	93%
N#Cc1c(-c2ccccc2)cc(-c2ccccc2)n(C(=O)c2ccc(F)cc2)c1=O	9%
COc1ccc2cc3n(c2c1)C[C@](C(=O)NC1CCCCCC1)(c1ccccc1)N(Cc1cccc(Br)c1)C3=O	10%
O=S(=O)(Nc1ccc2nncn2c1)c1c(F)cccc1Cl	-18%
Cc1nc(CNS(=O)(=O)Cc2ccc(F)c(Cl)c2)sc1C	3%
Brc1cc(Br)c2nc(-c3ccc(C4CCCCC4)cc3)ccc2c1	12%
CC(C)CCn1nnnc1[C@]1(N(C)C)CCCN(C(=O)c2cccn2C)C1	-12%
COc1ccc(N2CCN(C(=O)c3ccc(F)cc3)[C@@H](C)C2=O)cc1	11%
CCn1cc(C(=O)Nc2n[nH]c3ccc(C(F)(F)F)cc23)cn1	-4%
Cc1c([C@@H](NCc2ncccc2O)C(C)C)oc2ccccc12	94%
O=C(C[C@H]1CCCN1c1ccnc(C2CC2)n1)c1ccco1	12%
N=C(N)NCc1ccc(COCc2ccccc2)cc1	17%
N#Cc1cccc(CNCC2(N3CCOCC3)CCCCC2)c1	-4%
Nc1ccc(Cc2nnc3n2CCC3)cc1	8%
O=C(N[C@H]1CCCc2occc21)c1ccco1	7%
O=C(Nc1ccccc1Cl)Nc1cccc2c(-c3ccccc3)c(C(=O)N3CCOCC3)[nH]c12	12%
CCn1nccc1C(=O)N1CC[C@H](CC(=O)NCc2ccncc2)C1	6%
CCN1CCC2CCC(C1)N2C(=O)Nc1ccc(OC2CCC2)c(F)c1 (stereo not given)	-18%
O=C(CCc1ccccc1)Nc1ccc(-n2nn[nH]c2=O)cc1	15%
